The target in test [1] is Glucocorticoid receptor (Homo sapiens) (UniProt P04150). The test can be described thus: ATG_GR_TRANS: Attagene TRANS-FACTORIAL HepG2 Assay for human Glucocorticoid Receptor (GR) (AID 2282978; active = hit-call score of the fitted dose curve at least 0.9, where 1 is the maximum;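 also: activators score as hits since higher reporter transcript over DMSO is fitted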). The settings on record: HepG2 Attagene TRANS GR reporter, mRNA transcription. Put shortly:
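Transiently transfected HepG2 cells express chimeric NR-GAL4 proteins acting on GAL4-UAS reporter units. Compounds are applied for 24 h. mRNA induction over DMSO is measured by capillary electrophoresis.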

In test [2] the target is Bile acid receptor (Homo sapiens) (UniProt Q96RI1). The test can be described thus: ATG_FXR_TRANS: Attagene TRANS-FACTORIAL HepG2 Assay for Farnesoid X Receptor (FXR) (AID 2282979; active = hit-call score of the fitted dose curve at least 0.9, where 1 is the maximum;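 also: hits raise reporter mRNA above DMSO so AC50 marks FXR activation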). To be noted: HepG2 Attagene TRANS FXR-GAL4 reporter transcription. Put shortly: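 HepG2 cells were transiently transfected with GAL4-UAS reporters driven by chimeric NR-Gal4 proteins and dosed for 24 h. Reporter mRNA was quantified by RT-PCR, fluorescent labelling, HpaI digestion and capillary electrophoresis, with gain of signal scored versus DMSO.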

For test [3], the target named is Oxysterols receptor LXR-alpha (Homo sapiens) (UniProt Q13133). The test can be described thus: ATG_LXRa_TRANS: Attagene TRANS-FACTORIAL HepG2 Assay for human Liver X Receptor alpha (LXRa) (AID 2282980; active = hit-call score of the fitted dose curve at least 0.9, where 1 is the maximum). The settings on record: HepG2 Attagene TRANS reporter, LXRa transactivation. Put shortly:
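HepG2 cells transiently transfected with GAL4-UAS reporter units for chimeric NR-Gal4 proteins, exposed to chemicals for 24 h. Reporter mRNA quantified by RT-PCR and capillary electrophoresis; gain of signal fitted relative to DMSO.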

The target of test [4] is Oxysterols receptor LXR-beta (Homo sapiens) (UniProt P55055). The test can be described thus: ATG_LXRb_TRANS: Attagene TRANS-FACTORIAL HepG2 Assay for human Liver X Receptor beta (LXRb) (AID 2282981; active = hit-call score of the fitted dose curve at least 0.9, where 1 is the maximum). To be noted: HepG2 Attagene TRANS GAL4-LXRb reporter, mRNA. Put shortly:
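HepG2 cells transiently transfected with GAL4-UAS reporter units for chimeric NR-Gal4 proteins, dosed for 24 h. Reporter transcripts measured by RT-PCR and capillary electrophoresis; gain-of-signal fitting relative to DMSO.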

The target in test [5] is Hepatocyte nuclear factor 4-alpha (Homo sapiens) (UniProt P41235). The test is described as follows: ATG_HNF4a_TRANS: Attagene TRANS-FACTORIAL HepG2 Assay for human Hepatocyte Nuclear Factor 4 alpha (HNF4a) (AID 2282982; active = hit-call score of the fitted dose curve at least 0.9, where 1 is the maximum). To be noted: HepG2 HNF4a transactivation reporter, mRNA readout. The method, boiled down:
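HepG2 cells transiently transfected with HNF4a-Gal4 chimera and GAL4-UAS reporter units, dosed for 24 h. Reporter mRNA measured by RT-PCR, fluorescent primer extension and capillary electrophoresis; gain-of-signal fitted relative to DMSO.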

A short description of test [6]: ATG_M_32_TRANS: Attagene TRANS-FACTORIAL HepG2 Assay for M32 Transcription Factor (Internal Marker) (AID 2282984; active = hit-call score of the fitted dose curve at least 0.9, where 1 is the maximum). To be noted: HepG2 Attagene TRANS M32 internal marker reporter. The method, boiled down:
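HepG2 cells transiently transfected with GAL4-UAS reporter units, dosed for 24 hours. Reporter mRNA quantified by RT-PCR, 6-FAM labelling, HpaI digestion and capillary electrophoresis; internal-marker signal fitted upward relative to DMSO.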

Test [7] has as its target Nuclear receptor subfamily 4 group A member 2 (Homo sapiens) (UniProt P43354). The test is described as follows: ATG_NURR1_TRANS: Attagene TRANS-FACTORIAL HepG2 Assay for human Nuclear Receptor Related Protein 1 (NURR1) (AID 2282985; active = hit-call score of the fitted dose curve at least 0.9, where 1 is the maximum). To be noted: HepG2 Attagene TRANS reporter, mRNA readout. The method, boiled down:
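HepG2 cells transiently transfected with NURR1-Gal4 chimera and GAL4-UAS reporter units; after 24 hr compound exposure, reporter mRNA quantified by RT-PCR and capillary electrophoresis; gain of signal fitted against DMSO.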

The target of test [8] is Transcriptional activator Myb (Homo sapiens) (UniProt P10242). The test can be described thus: ATG_Myb_CIS: Attagene CIS-FACTORIAL HepG2 Assay for human Myeloblastosis (Myb) Proto-Oncogene Transcription Factor (AID 2282986). To be noted: HepG2 Attagene CIS-FACTORIAL Myb reporter transcription; actives raise or lower the signal. The method, boiled down: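 Using HepG2 liver cells bearing transiently transfected cis-promoter reporter constructs, the assay measures induction or loss of reporter mRNA after 24 hours of dosing. Detection used fluorescently labeled RT-PCR products separated by capillary electrophoresis.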
Sequence of Transcriptional activator Myb (Homo sapiens) (P10242 whole entry, looked up): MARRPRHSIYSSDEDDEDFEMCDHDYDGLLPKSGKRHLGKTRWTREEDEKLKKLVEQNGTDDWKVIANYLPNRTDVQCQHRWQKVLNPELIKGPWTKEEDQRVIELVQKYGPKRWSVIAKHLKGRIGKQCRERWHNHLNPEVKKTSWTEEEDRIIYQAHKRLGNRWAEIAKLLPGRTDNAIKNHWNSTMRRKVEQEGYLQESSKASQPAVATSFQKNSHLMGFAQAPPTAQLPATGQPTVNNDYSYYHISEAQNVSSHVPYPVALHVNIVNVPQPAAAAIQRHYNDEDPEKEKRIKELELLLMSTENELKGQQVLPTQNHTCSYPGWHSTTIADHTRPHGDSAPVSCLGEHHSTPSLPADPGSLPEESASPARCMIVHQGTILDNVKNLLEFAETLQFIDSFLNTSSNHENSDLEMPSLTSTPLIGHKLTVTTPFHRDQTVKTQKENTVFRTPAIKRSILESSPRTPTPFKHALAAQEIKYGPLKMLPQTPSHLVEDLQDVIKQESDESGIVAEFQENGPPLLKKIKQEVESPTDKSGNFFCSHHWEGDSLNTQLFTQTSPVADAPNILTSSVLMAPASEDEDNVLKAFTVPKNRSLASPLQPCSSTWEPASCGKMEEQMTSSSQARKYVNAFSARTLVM

Test [9] addresses Nuclear respiratory factor 1 (Homo sapiens) (UniProt Q16656). The test is described as follows: ATG_NRF1_CIS: Attagene CIS-FACTORIAL HepG2 Assay for human Nuclear Respiratory Factor 1 (NRF1) Orphan Gene (AID 2282987). To be noted: HepG2 NRF1 cis-element reporter, Attagene multiplex; actives raise or lower the signal. Put shortly: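 Reporter mRNA induction or loss in HepG2 cells after 24 h dosing; cis-regulated reporter constructs report endogenous transcription-factor activity. Quantified by RT-PCR/capillary electrophoresis fluorescence, DMSO-referenced.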

The nature of test [10]: ATG_NFI_CIS: Attagene CIS-FACTORIAL HepG2 Assay for human Nuclear Factor I (NFI) (AID 2282989). The settings on record: HepG2 cis-regulatory reporter, NFI response element transcription; actives raise or lower the signal. Put shortly: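 Cells: human liver HepG2, transiently transfected with promoter-regulated reporter transcription units. Exposure 24 h. Detection: fluorescent RT-PCR products separated by capillary electrophoresis, normalised to DMSO negative control.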

Test [11] addresses Myc proto-oncogene protein (Homo sapiens) (UniProt P01106). The test can be described thus: ATG_Myc_CIS: Attagene CIS-FACTORIAL HepG2 Assay for human Myelocytomatosis (Myc) Proto-Oncogene Transcription Factor (AID 2282990). The settings on record: HepG2, Attagene cis-reporter transcription factor activity; actives raise or lower the signal. The method, boiled down: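 Read-out: fluorescent reporter mRNA fragments resolved by capillary electrophoresis after RT-PCR. Human HepG2 liver cells carried transfected cis-element reporter units and were dosed for 24 h. Gain or loss of signal fitted relative to DMSO baseline.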

The nature of test [12]: ATG_NF_kB_CIS: Attagene CIS-FACTORIAL HepG2 Assay for human Nuclear Factor Kappa B (NF-kB) (AID 2282991). To be noted: HepG2 Attagene cis-factorial NF-kB reporter mRNA; actives raise or lower the signal. Put shortly: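 DMSO served as negative control and baseline for bidirectional curve fitting. Transiently transfected HepG2 cells were dosed for 24 h, then reporter transcripts were measured by RT-PCR with capillary electrophoresis detection.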

The nature of test [13]: ATG_NRF2_ARE_CIS: Attagene CIS-FACTORIAL HepG2 Assay for human Nuclear Factor Erythroid 2 Related Factor 2 (NFR2) response to Antioxidant Response Elements (ARE) (AID 2282992).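 As to AC50: reporter mRNA level measured by RT-PCR and capillary electrophoresis fluorescence.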 The settings on record: HepG2 Attagene ARE/NRF2 reporter, transcription factor activity; actives raise or lower the signal. Put shortly:
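HepG2 cells transiently transfected with multiplexed cis-regulated reporter transcription units measure endogenous transcription factor activity. Reporter mRNA at 24 h is quantified by RT-PCR, fluorescent labelling and capillary electrophoresis, with bidirectional fitting relative to DMSO.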

The nature of test [14]: ATG_Oct_MLP_CIS: Attagene CIS-FACTORIAL HepG2 Assay for human Octamer-Binding Transcription Factor (Oct) (AID 2282993). To be noted: HepG2 Attagene cis-factorial Oct reporter, mRNA; actives raise or lower the signal. The method, boiled down: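 HepG2, transient MRTU transfection, cis promoter elements; 24 h dosing; RT-PCR/CE fluorescence read-out of reporter mRNA; fit both directions vs DMSO.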

In test [15] the target is Cellular tumor antigen p53 (Homo sapiens) (UniProt P04637). The test is described as follows: ATG_p53_CIS: Attagene CIS-FACTORIAL HepG2 Assay for human p53 Transcription Factor (AID 2282994). To be noted: HepG2 p53 cis-element reporter, Attagene mRNA; actives raise or lower the signal. Put shortly: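 HepG2 cells transiently transfected with multiplexed cis-regulated reporter transcription units read endogenous TF activity. After 24 h compound exposure, reporter mRNA was quantified by RT-PCR, fluorescent labelling, HpaI digestion and capillary electrophoresis; bidirectional fits versus DMSO baseline.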
Sequence of Cellular tumor antigen p53 (Homo sapiens) (P04637 whole entry, looked up): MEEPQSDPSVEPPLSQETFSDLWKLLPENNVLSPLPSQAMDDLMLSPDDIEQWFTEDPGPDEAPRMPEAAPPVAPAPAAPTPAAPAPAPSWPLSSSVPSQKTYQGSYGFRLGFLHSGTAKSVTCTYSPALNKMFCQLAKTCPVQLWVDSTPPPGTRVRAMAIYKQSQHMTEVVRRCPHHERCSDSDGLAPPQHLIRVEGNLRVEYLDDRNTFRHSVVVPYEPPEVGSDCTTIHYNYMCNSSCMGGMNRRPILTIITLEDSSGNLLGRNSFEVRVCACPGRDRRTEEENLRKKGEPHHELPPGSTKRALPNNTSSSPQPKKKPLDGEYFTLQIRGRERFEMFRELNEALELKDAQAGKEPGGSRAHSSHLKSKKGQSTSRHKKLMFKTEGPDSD

A short description of test [16]: BSK_3C_TissueFactor: BioMAP Diversity Plus: 3C Assay for Tissue Factor Biomarker Activity (AID 2282997). To be noted: BioMAP 3C HUVEC, tissue factor biomarker readout; actives raise or lower the signal. Put shortly:
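HUVEC were treated 24 h, then surface tissue factor measured by ELISA and fitted bidirectionally against DMSO. Parallel SRB total-protein staining assessed overt cytotoxicity at the same time point.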

A short description of test [17]: BSK_3C_uPAR: BioMAP Diversity Plus: 3C Assay for Urokinase-type plasminogen activator receptor (uPAR) Biomarker Activity (AID 2282998). The settings on record: BioMAP 3C HUVEC, uPAR biomarker ELISA; actives raise or lower the signal. Put shortly: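 A multiplexed primary-cell system built on human umbilical vein endothelium was used, with chemical present for 24 h before reading. Cell-surface uPAR was detected by ELISA; signal change in either direction counted against DMSO.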
(In general: ELISA stands for enzyme-linked immunosorbent assay.)

Test [18] in a line: ATG_M_06_TRANS: Attagene TRANS-FACTORIAL HepG2 Assay for M06 Transcription Factor (Internal Marker) (AID 2282983; active = hit-call score of the fitted dose curve at least 0.9, where 1 is the maximum;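 also: reporter transcript level by RT-PCR then capillary electrophoresis fluorescence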). To be noted: HepG2 Attagene TRANS M06 internal marker reporter. Put shortly: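 HepG2 cells transiently transfected with GAL4-UAS multiple reporter units, dosed 24 h. Reporter RNA reverse-transcribed, PCR-amplified, 6-FAM-labeled, HpaI-digested and quantified by capillary electrophoresis; this internal-marker signal fitted upward relative to DMSO.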

Test [19] can be described thus: ATG_Hpa5_TRANS: Attagene TRANS-FACTORIAL HepG2 Assay for human GAL4-Hpa5 Hepatocyte Transcription Factor Basal Promoter (AID 2282975; active = hit-call score of the fitted dose curve at least 0.9, where 1 is the maximum;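 also: hits are increases in reporter mRNA over DMSO baseline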). To be noted: HepG2 Attagene GAL4-Hpa5 transcription reporter. Put shortly: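 Basal-promoter GAL4 background control within the HepG2 trans-factorial panel of transiently transfected reporter units. Reporter mRNA is measured 24 h after dosing by RT-PCR and capillary electrophoresis, fitted for gain of signal versus DMSO.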

Test [20] in a line: ATG_GAL4_TRANS: Attagene TRANS-FACTORIAL HepG2 Assay for GAL4 (Internal Marker) (AID 2282976; active = hit-call score of the fitted dose curve at least 0.9, where 1 is the maximum). The settings on record: HepG2 Attagene TRANS GAL4 internal marker reporter. Put shortly: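 Background-control readout: GAL4-UAS reporter transcript in transiently transfected HepG2 cells after 24 h compound exposure. Measured by RT-PCR, 6-FAM primer extension, HpaI digest and capillary electrophoresis; gain-of-signal fit versus DMSO.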

Results filed as inconclusive are left out. Activity calls are given as the source filed them. The calls were made as follows, unless noted: active = hit-call score of the fitted dose curve at least 0.9, where 1 is the maximum; inactive = score below 0.9.

This passage reports outcome and AC50 results from PubChem BioAssay (EPA / NIEHS).

The AC50 is the concentration giving half of the maximal activity seen.

Sequence of Nuclear respiratory factor 1 (Homo sapiens) (Q16656 whole entry, looked up): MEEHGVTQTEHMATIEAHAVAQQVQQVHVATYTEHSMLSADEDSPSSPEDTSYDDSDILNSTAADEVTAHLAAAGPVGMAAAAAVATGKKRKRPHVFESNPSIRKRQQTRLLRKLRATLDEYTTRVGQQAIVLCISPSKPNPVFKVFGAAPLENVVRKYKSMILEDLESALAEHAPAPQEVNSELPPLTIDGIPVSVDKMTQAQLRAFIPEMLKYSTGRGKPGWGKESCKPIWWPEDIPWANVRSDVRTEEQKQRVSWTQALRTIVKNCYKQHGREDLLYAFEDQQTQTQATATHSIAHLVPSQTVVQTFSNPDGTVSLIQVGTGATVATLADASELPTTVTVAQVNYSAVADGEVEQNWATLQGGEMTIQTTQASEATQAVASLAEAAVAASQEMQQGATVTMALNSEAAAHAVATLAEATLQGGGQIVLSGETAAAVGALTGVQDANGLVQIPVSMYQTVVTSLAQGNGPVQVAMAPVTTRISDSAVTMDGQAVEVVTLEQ
Sequence of Glucocorticoid receptor (Homo sapiens) (P04150 whole entry, looked up, the tested form may be a part): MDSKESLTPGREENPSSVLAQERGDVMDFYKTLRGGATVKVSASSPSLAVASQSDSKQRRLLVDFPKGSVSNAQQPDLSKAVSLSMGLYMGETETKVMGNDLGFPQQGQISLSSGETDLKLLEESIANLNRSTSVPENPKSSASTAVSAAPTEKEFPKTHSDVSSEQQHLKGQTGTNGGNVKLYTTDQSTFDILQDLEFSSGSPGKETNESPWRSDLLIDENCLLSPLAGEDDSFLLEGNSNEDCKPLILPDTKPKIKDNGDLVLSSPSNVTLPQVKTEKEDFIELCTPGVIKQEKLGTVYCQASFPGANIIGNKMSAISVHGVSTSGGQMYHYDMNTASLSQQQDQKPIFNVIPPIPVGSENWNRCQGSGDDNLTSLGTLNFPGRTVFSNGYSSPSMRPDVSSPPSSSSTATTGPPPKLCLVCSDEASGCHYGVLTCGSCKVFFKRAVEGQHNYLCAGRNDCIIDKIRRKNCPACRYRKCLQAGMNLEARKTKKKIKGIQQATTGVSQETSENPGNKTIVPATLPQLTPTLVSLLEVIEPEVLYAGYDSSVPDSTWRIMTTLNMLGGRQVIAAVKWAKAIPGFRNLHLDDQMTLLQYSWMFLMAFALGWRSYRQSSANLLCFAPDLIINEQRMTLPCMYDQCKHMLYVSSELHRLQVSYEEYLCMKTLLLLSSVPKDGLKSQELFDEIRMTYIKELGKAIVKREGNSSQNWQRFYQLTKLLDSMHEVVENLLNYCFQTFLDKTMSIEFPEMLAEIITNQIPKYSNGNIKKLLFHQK
Sequence of Oxysterols receptor LXR-alpha (Homo sapiens) (Q13133 whole entry, looked up, the tested form may be a part): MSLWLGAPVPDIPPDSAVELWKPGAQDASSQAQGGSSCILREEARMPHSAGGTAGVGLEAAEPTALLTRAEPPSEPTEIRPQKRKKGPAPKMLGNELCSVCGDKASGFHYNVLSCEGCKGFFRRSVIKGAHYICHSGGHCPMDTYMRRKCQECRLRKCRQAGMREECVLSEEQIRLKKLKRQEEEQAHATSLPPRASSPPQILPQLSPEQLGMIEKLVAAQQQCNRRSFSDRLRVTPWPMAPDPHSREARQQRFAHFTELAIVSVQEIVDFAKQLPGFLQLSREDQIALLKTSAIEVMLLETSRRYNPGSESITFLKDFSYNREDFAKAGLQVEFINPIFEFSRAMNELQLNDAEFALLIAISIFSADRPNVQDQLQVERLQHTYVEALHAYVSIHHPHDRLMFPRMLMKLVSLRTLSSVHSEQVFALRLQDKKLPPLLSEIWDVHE
Sequence of Oxysterols receptor LXR-beta (Homo sapiens) (P55055 whole entry, looked up, the tested form may be a part): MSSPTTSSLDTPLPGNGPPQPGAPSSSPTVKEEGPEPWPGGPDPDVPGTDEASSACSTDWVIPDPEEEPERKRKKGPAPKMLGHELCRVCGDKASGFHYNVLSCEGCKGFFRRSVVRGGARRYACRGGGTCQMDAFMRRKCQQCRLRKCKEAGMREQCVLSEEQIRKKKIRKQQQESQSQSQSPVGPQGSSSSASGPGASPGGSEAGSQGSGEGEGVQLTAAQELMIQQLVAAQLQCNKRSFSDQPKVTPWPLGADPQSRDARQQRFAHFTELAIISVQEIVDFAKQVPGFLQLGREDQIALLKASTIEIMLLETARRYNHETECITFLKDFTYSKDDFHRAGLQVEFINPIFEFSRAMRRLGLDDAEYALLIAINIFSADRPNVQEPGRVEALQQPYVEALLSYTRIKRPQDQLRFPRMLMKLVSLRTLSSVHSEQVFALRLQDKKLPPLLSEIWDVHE
Sequence of Hepatocyte nuclear factor 4-alpha (Homo sapiens) (P41235 whole entry, looked up, the tested form may be a part): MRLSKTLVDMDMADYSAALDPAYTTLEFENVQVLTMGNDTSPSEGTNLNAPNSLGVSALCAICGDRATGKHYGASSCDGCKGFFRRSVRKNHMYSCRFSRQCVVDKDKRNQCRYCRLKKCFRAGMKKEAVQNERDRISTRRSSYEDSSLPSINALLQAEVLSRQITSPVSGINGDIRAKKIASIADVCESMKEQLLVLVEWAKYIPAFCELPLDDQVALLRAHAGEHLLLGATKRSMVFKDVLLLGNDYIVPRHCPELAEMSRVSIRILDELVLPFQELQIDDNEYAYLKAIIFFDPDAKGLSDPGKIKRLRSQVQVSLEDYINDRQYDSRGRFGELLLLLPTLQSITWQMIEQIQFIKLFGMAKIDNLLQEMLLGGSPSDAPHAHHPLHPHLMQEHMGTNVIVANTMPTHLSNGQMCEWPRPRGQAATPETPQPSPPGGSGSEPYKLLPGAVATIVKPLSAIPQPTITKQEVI
Sequence of Nuclear receptor subfamily 4 group A member 2 (Homo sapiens) (P43354 whole entry, looked up, the tested form may be a part): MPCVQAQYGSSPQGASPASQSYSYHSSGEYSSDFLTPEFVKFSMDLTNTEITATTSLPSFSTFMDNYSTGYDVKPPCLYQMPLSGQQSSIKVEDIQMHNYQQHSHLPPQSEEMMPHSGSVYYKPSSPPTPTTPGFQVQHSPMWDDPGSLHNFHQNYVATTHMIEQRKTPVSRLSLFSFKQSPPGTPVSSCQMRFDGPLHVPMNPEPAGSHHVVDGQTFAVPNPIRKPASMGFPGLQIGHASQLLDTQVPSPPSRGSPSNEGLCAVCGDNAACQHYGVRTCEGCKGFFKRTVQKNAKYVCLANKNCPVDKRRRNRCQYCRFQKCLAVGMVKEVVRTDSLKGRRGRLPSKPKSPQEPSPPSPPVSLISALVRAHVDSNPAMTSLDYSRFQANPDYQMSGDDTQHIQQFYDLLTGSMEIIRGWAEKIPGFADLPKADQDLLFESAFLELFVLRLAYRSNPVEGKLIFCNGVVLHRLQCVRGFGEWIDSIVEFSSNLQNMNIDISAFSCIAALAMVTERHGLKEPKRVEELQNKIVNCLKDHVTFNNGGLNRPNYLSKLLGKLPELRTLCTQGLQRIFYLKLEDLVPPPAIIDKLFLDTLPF
Sequence of Myc proto-oncogene protein (Homo sapiens) (P01106 whole entry, looked up, the tested form may be a part): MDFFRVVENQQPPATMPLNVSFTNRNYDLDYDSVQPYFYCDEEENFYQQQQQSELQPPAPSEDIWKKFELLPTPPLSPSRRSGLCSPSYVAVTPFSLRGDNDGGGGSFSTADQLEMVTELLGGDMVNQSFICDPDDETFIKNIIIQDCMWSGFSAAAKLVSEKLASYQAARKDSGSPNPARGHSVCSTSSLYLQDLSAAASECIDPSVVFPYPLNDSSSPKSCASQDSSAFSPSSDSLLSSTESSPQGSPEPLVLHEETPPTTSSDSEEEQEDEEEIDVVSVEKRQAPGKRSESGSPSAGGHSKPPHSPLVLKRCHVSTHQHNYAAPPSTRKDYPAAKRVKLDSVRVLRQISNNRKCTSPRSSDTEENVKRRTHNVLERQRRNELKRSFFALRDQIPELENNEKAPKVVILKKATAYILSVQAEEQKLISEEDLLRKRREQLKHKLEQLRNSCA

Take `CCOc1nc(F)cc2nc(S(=O)(=O)Nc3c(Cl)cccc3Cl)nn12`: the molecule was classed as inactive in test [1], in [2], in test [3], in test [4], in test [5] and in [6]. For the same molecule, the molecule was classed as inactive in [7], in test [9], in test [10], in test [11], in test [12] and in [13]. In addition, the call in test [14], in test [15], in test [16] and in [17] was inactive. Moreover, in test [8], the AC50 was 0.0229 µM (active).
As to `CC(C)Oc1cccc(NC(=O)c2ccccc2C(F)(F)F)c1`, the molecule was called inactive in test [1], in test [3], in test [4], in test [5], in [6] and in [7]. Also, the molecule was classed as inactive in test [8], in test [9], in [10], in test [12], in test [15] and in test [16]. Further, in test [17], the outcome was inactive. Besides, the figures for the concentration at half-maximal activity (AC50) in test [13] and in test [14] were 6.33 µM (active) and 11.7 µM (active), respectively.
In the case of `CC(C)N1C(=O)c2ccccc2NS1(=O)=O`, the molecule was called inactive in test [1], in test [18], in [6], in test [8], in test [9] and in test [10]. For the same molecule, the molecule was called inactive in test [12], in test [14], in [15], in test [16] and in test [17]. Besides, the half-maximal activity concentration (AC50) in test [3] is 50 µM (active); in [4], 50 µM (active); in test [13], 33 µM (active).
Turning to `COP(=S)(OC)SCn1nnc2ccccc2c1=O`, the call in [19], in test [20], in test [3], in [4], in test [18] and in test [6] was inactive. Also, the molecule was called inactive in test [8], in test [9], in test [10], in test [11], in [15] and in test [16]. Further, in test [17], the outcome was inactive. The AC50 in [13] is 25.1 µM (active); in test [14], 12.8 µM (active).
